Structures are written as SMILES. The panel holds about 83,000 compounds, 20% with a hit somewhere; the sample as a whole holds those more often.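 Treatment: one concentration, 48 hours, 96-well format. Scoring: percent growth, with anything below 10 considered active.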 The source made the active and inactive calls.

We go through 22 molecules from PubChem BioAssay (NCI).

In the experiment the test system is A498 renal. Briefly: NCI-60 one-dose screen, 48 h (100 = growth as untreated, 0 = no growth, -100 = all killed). To be noted: 10 µM.
Take `CCN(CC)CCOc1cccc2c1C(=O)c1cccc(OCCN(CC)CC)c1C2=O`: the growth was 63% (inactive).

In the case of `O=C(NCCCNS(=O)(=O)c1ccc(Cl)cc1)Nc1ccc(-n2cc(-c3ccncc3)c(-c3ccc(Cl)c(O)c3)n2)cc1`, the growth is 50.1% (inactive).

In the case of `C1CN(CC2CCC(CN3CCOCC3)O2)CCO1` (configuration not stated), the growth is 117% (inactive).

Regarding `N#CC1=C(N)Oc2cc(N)ccc2C1c1cccnc1` (configuration not stated), the growth was 93.5% (inactive).

Consider `CCOC(=O)c1cc(C(=O)c2cc(OC)cc(OC)c2)n2nc(C)ccc12`, for which the growth was -1.92% (active).

Consider `COc1cc(C)ccc1Oc1nc(Nc2ccc(N3CCOCC3)cc2)ncc1NC(=O)Nc1cc(C(F)(F)F)cc(C(F)(F)F)c1`, for which the growth was 67.8% (inactive).

Regarding `COc1ccc(/C=C2\CCCC3C2=Nc2ccccc2NC3c2ccc(OC)cc2)cc1` (configuration not stated), the growth is 77.3% (inactive).

Take `CCN(CC)CC(=O)N(CC)c1ccc(C)c(Cl)c1`: the growth was 86.8% (inactive).

In the case of `O=C(CC(CC(=O)c1ccccc1)c1ccccc1O)c1ccccc1`, the growth was 97.5% (inactive).

As to `C=C(C)[C@@H]1CC[C@]2(COCCC#N)CC[C@]3(C)[C@H](CC[C@@H]4[C@@]5(C)Cc6c([nH]c7ccccc67)C(C)(C)[C@@H]5CC[C@]43C)[C@@H]12`, the growth was 106% (inactive).

Consider `COc1cc(-c2nn(-c3cccc(NC(=O)CCN4CCN(Cc5ccccc5)CC4)c3)cc2-c2ccncc2)ccc1Cl`, for which the growth was -8.39% (active).

For `Cc1cc(=O)n2nnc3cc(Cl)c(Cl)cc3n12`, the growth was 138% (inactive).

With `O=C(/C=C/C=C/c1c(C2CC2)nc2ccccc2c1-c1ccc(F)cc1)c1cccs1`, the growth was -21.7% (active).

As to `CC(=O)[C@H]1CC[C@]2(C)[C@@H]1CC[C@@H]1[C@@]3(C)CC(CCC#N)(CCC#N)C(=O)C(C)(C)[C@@H]3CC[C@]12C`, the growth was 88.9% (inactive).

With `CCNCC(=O)Nc1ccc(C(=O)OCC)cc1`, the growth is 86% (inactive).

For the molecule `S=C(NCc1ccccc1)NCc1ccccc1`, the growth was 80% (inactive).

Take `NNC(=O)Oc1c(Cl)cc(Cl)cc1[N+](=O)[O-]`: the growth was 118% (inactive).

For `CN1CCN(CCC(=O)Nc2cccc(-n3cc(-c4ccncc4)c(-c4ccc(Cl)c(O)c4)n3)c2)CC1`, the growth is 34.5% (inactive).

In the case of `O=S(=O)(O)c1cccc(Nc2ccc3ccccc3c2)c1`, the growth is 96.7% (inactive).

`CCN(CC)CCOc1ccc2c(c1O)C(=O)c1ccccc1C2=O`: the growth was 88.3% (inactive).

Turning to `S=C(SSC(=S)N(c1ccccc1)c1ccccc1)N(c1ccccc1)c1ccccc1`, the growth was 114% (inactive).

For the molecule `CN1CCN(CC(=O)Nc2cccc(-n3cc(-c4ccncc4)c(-c4ccc(Cl)c(O)c4)n3)c2)CC1`, the growth was 35.6% (inactive).
